# Laboratory results reported in the OligoGym collection.
# Biological target: GRAMD1C
# Assay: pooled miR-30 sensor sort-seq; sequence = guide strand
# Details: shRNA
# Also: reference of the scale not given here.
row,Sequence,sensor-assay potency score (higher = more potent)
1,ATAATCATCATCAACATGCAGA,0.0723
2,TTATTTAGTAGATCAAACGTTT,-0.243
3,TAACTCTTGAAAAAATATCTGA,-0.51
4,TTGCTATAGAAACATAGCCAGT,-1.61
5,TTCATTTTTATTCAAGTCCAGT,-0.865
6,TAGTCCTCCAAAGAACTCCAGG,-0.901
7,TTTTGATGAATTTCCATCGAAT,-0.801
8,TACATCTTCCTGTAAGTCGGTG,-0.625
9,TTGATAGTCAGTACACTTGTAC,0.115
10,TAACAAATCTGATTCAAGCTGT,0.354
11,TATAAAGCAACTTACTTCGATA,-0.838
12,TATTCTTCTGAATAGTTTCTGC,-0.573

# Biological target: GRHL3
# Assay: as above
# Details: shRNA
row,Sequence,sensor-assay potency score (higher = more potent)
1,TTTAGCAGCCGCACAGACCTGA,-0.237
2,TTGCATTTCTTGTAGACTTTGT,-0.218
3,TTCTTCTTGAGCAAATCTGGGT,-0.605
4,TTTTCTAGGTACGTCTTCCAGG,-0.466
5,TATTCTTCTTGAGCAAATCTGG,-0.748
6,TCACAGAAGATCTTGATCTGGC,0.419
7,TAGTGTAAGAGAATTTCTGCAA,0.49
8,TTTTGTGAGGAAAAGTCTGTGC,-0.211
9,TTTGTGGCAGCTGTCAACGGGT,-0.745
10,TTGATCTGGCAGACAGCACGGT,-0.0201
11,TTGACTAAGATTCCTCGCTTGC,-0.416
